Rows were chosen to be rich in hits. Some 7.5% of all compounds tested hit in one or more screens of this group.
NPC1 prom act: qHTS Assay for NPC1 Promoter Activators; Huh7 NPC1 promoter luciferase reporter, 24 h; Potency, µM (highest dose often 9.22 µM), without a hit: top-dose activation, most hits filed as activators; 320,000 compounds, 2.4% hits; AID 485313, 2010; further: % of control where 0% means no effect; nearly all actives have a fitted effect of over 60% in size
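Huh7 cells stably carrying NPC1 promoter–luciferase, plated in Opti-MEM with 10% FBS for 2 h, were exposed to compound in DMSO for 24 h at 37 °C; luciferase reagent was added for 10 min and luminescence read.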
SMN2 splice enh: qHTS Assay for Enhancers of SMN2 Splice Variant Expression | 210,000 compounds, 2.8% hits | Potency, µM (doses to about 46.1 µM), for inactives: at the highest dose activity change, positive = activation, most hits filed as activators | HEK293 SMN2-luciferase splicing reporter, luminescence, 30-36 h; further: % of control where 0% means no effect; nearly all actives have a fitted effect of over 55% in size
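qHTS luciferase splicing reporter: luminescence rises when SMN2 exon 7 is included in transfected HEK293 cells. Compound exposure lasted 30-36 h at 37C, with 4.5 mM final sodium butyrate as control, followed by a ONE-Glo read.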
FLuc modulator: qHTS profiling assay for firefly luciferase inhibitor/activator using purifed enzyme and Km concentrations of substrates (counterscreen for miR-21 project); Luciferin 4-monooxygenase (Photinus pyralis), P08659; purified FLuc, Km substrates, luminescence inhibition; Potency, µM (series often up to 57.5 µM), without a hit: at the top dose activity change, negative = inhibition, most hits filed as inhibitors; 360,000 compounds, 6.9% hits;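 further: plate controls were vehicle for no effect and reference inhibitor for full effect; nearly all actives have a fitted effect of over 55% in size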
Target sequence (P08659 whole entry, looked up): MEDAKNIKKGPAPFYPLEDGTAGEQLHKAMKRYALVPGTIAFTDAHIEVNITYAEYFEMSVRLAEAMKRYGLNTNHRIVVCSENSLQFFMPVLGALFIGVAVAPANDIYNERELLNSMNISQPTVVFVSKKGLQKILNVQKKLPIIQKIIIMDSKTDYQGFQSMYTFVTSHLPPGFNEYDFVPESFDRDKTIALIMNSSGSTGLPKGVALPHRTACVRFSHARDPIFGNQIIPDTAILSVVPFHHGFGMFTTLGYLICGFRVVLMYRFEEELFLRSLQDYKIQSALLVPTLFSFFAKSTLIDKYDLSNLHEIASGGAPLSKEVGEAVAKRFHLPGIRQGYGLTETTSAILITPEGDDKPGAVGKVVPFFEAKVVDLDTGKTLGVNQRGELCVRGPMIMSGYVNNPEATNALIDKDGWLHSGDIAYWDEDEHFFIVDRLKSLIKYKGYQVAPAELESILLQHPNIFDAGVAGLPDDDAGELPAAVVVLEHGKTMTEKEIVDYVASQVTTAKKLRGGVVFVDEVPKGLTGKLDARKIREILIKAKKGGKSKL
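Purified P. pyralis luciferase (10nM final) with 10uM D-luciferin and 10uM ATP (Km levels) in 50mM Tris acetate pH 7.5, 10mM Mg acetate, 0.01% Tween-20, 0.05% BSA; qHTS 6-point titration, ~60 µM downward; luminescence read.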
ELG1 genotox: qHTS screen for small molecules that induce genotoxicity in human embryonic kidney (HEK293T) cells expressing luciferase-tagged ELG1; Potency, µM (top dose mostly 46 µM), without a hit: at the top dose activity change, positive = activation, most hits filed as activators; 330,000 compounds, 1.3% hits; HEK293T ELG1-luciferase reporter, luminescence, 16 h; AID 504466, 2011; further: % of control where 0% means no effect; nearly all actives have a fitted effect of over 60% in size
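Step 1: seed 2,000 HEK293T ELG1-luciferase cells per well. Step 2: add compound or DMSO, incubate 16 hr at 37 °C. Step 3: ONE-Glo, 30 min at room temperature, read luminescence.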
Luc counter: Counterscreen for Luciferase (Kinase-Glo TM) Inhibition | Kinase-Glo luciferase, ATP luminescence, 8 min | Potency, µM (series often up to 38.3 µM), without a hit: top-dose activity change, negative = inhibition, most hits filed as inhibitors | 200,000 compounds, 0.28% hits | AID 1379, 2008; further: on the % scale 0 is the no-effect control and ±100 the full control effect; nearly all actives have a fitted effect of over 60% in size
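Light output from Kinase-Glo luciferase with luciferin and 10 uM ATP in 50 mM imidazole pH 7.2, KCl, MgCl2, Tween 20, BSA; compound pin-delivered, 8-min ambient incubation, then luminescence read.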
Rab9 promoter act: qHTS Assay for Rab9 Promoter Activators; Potency, µM (series often up to 9.22 µM), for the others: at the highest dose activation, negative = inhibition, usual class: activators; 320,000 compounds, 2.8% hits; Huh7 Rab9 promoter-luciferase reporter, luminescence, 24 h; further: % of control where 0% means no effect; nearly all actives have a fitted effect of over 60% in size
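Rab9 promoter-driven luciferase in stably transfected Huh7 cells; 1500 cells/well rested 2 h, exposed to compound in DMSO for 24 h at 37 °C, 5% CO2. Luminescence read 10 min after adding luciferase reagent at ambient temperature.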
An asterisk follows results filed as active; u = inconclusive; x = not tested or not shown; ! = a repeat was not active; [ ] = another dose, or the depositor's remark. The call rests on the fitted dose curve; in most records, active means well fitted curve in the direction sought with a large enough effect; inconclusive means small, poorly fitted or top-dose-only effect, or another doubt; inactive means no such curve, though single readings can be large; an effect the other way counts as inactive or inconclusive. Potency means the concentration at half of the fitted maximal effect.

SMILES	NPC1 prom act	SMN2 splice enh	FLuc modulator	ELG1 genotox	Luc counter	Rab9 promoter act
Cc1ccc(C(=O)/C=C/c2ccc3ncccc3c2)cc1	13%	x	3.8µM*	u	x	13%
CCOc1ccccc1NC(=O)CSc1cn(CC(=O)N2CCCCCC2)c2ccccc12	x	x	-19%	x	x	x
O=C(Nc1nnc(Cc2ccccc2)s1)c1cccs1	u	12%	u	u	12%	1.8µM*
Cc1cc(C(=O)NNc2c(Cl)cccc2Cl)no1	-2%	x	0%	1%	x	1%
Cc1ccc(-c2nc3ccc([N+](=O)[O-])cc3[nH]2)cc1	1.6µM*	1.3µM*	0.85µM*	u	-6%	1.6µM*
NNCCc1ccccc1	15%	4%	u	16%	0%	14µM*!
CCCCCCCCSc1nnc(-c2ccc(OC)cc2)o1	-2%	-15%	1%	-1%	16%	1%
COc1ccc(C2(C)NC(=O)N(CC(=O)Nc3ccc(S(=O)(=O)N4CCCC4)cc3)C2=O)cc1 (stereo not drawn)	-10%	0%	1%	-3%	-1%	1%
Cc1cccc(NC(=O)Nc2ccc(S(N)(=O)=O)cc2)c1	14%	x	u	2%	x	11%
COc1ccc(CN2CCN(C3CCC3)CC2CCO)cc1C (stereo not drawn)	-3%	x	1%	5%	x	0%
COCCNS(=O)(=O)c1ccc(-c2ccc(S(=O)(=O)NCCOC)cc2)cc1	u	20µM*	4.3µM*	u	-1%	1µM*
CC(=O)N1CCC2(CC1)OC(=O)C(C)=C2C(=O)Nc1cccc(Cl)c1C	x	x	-3%	x	x	x
COc1ccc(C(=O)Nc2cc(OC)cc(OC)c2)cc1	2µM*	25µM*	4.8µM*	u	-30%	1.8µM*
c1ccc(-n2nnc3c(N4CCOCC4)ncnc32)cc1	0.32µM*	12%	1.5µM*	u	u	0.32µM*
COc1ccc(C(=O)NNC(=O)COC(=O)c2sccc2C)cc1	-2%	x	x	-3%	x	1%
O=C(Nc1ccc(N2CCOCC2)cc1)c1ccc(Cl)c(S(=O)(=O)N2CCCCC2)c1	-23%	x	5%	0%	x	-29%
Cc1cc(C(=O)CN2C(=O)NC(CC(C)C)C2=O)c(C)n1-c1ccccc1F (stereo not drawn)	2.2µM*	25%	13µM*	u	6%	1.1µM*
CC(C)(C)c1ccc(NC(=O)CCNC(=O)c2ccco2)cc1	2%	x	u	6%	x	0%
Cc1cccc2c1OCC/C2=N\NC(=O)COc1ccccc1Cl	2.2µM*	22%	3.8µM*	u	-13%	3.2µM*
COC(=O)/C=C1\S/C(=N/N=C/c2ccc(Cl)cc2)NC1=O	-3%	x	11µM*	-1%	x	-2%
CC(=O)Nc1ccc(S(=O)(=O)Nc2cccc(-c3ccc(N4CCCCCC4)nn3)c2)cc1	x	x	4.8µM*	x	x	x
Cc1ccsc1C(=O)OCC(=O)c1ccc(OC(F)F)cc1	3%	x	1.1µM*	2%	x	u
CCc1ccc(OCC(=O)O/N=C(\N)c2ccncc2)c(Br)c1	3.2µM*	x	7.6µM*	u	x	2µM*
CCOc1cc(-c2cc(-c3ccccc3)nc(N)c2C#N)ccc1O	-1%	u	-18%	u	4%	-3%
CCNC(=O)CC1C(=O)N(c2ccc(F)cc2)C(=O)N1CCOC (stereo not drawn)	x	-8%	0%	x	x	x
SMILES	NPC1 prom act	SMN2 splice enh	FLuc modulator	ELG1 genotox	Luc counter	Rab9 promoter act
Nc1nc(SCc2ccccc2Cl)cc(C(=O)O)n1	x	-6%[9.22 µM]	x	x	-5%[7.66 µM]	x
COc1cc(/C=N/NC(=O)Cc2csc(N3CCOCC3)n2)cc(OC)c1O	0%	6%	15µM*	0%	-5%	0%
Nc1ccc2oc3ccccc3c2c1	u	11µM*	u	22%	1%	u
O=C(c1ccncc1)N1CCC2(CCN(Cc3ccncc3)CC2)CC1	x	-10%	x	x	-3%	x
N=C(N)SCc1cccc(-c2nc3ccccc3c(=O)o2)c1	x	-1%[9.22 µM]	x	x	-3%[7.66 µM]	x
O=C(Nc1cccc(Br)c1)c1cc2ccccc2o1	3.2µM*	x	2.4µM*	u	x	2.8µM*
COc1ccc(NC(=O)Nc2cccc(OC)c2)cc1	x	x	x	x	-10%	x
COc1cccc(OCCSc2nc(N)cc(N)n2)c1	u	-63%	24µM*	u	-5%	u
N/C(=N\OCc1ccc([N+](=O)[O-])cc1)c1ccncc1	u	16µM*	15µM*	u	-3%	-27%
Cc1ccc(/C=N/NC(=O)c2ccco2)s1	3.2µM*	u	15µM*	u	-12%	3.2µM*
Cc1c(N=C2NN=C(c3ccc(Cl)cc3)CS2)c(=O)n(-c2ccccc2)n1C	-2%	-18%	-14%	1%	3%	4%
CCCCOc1ccc(C(=O)NCC(=O)NC2CCCCC2)cc1	-3%	x	3%	3%	x	2%
C[N+]1(CC(O)COCC2COc3ccccc3O2)CCOCC1 (stereo not drawn)	-6%	-4%	-2%	0%	-1%	0%
COC(=O)CNC(=O)C1(CC(C)C)C=CCN1C(=O)c1ccccc1 (stereo not drawn)	x	u	x	x	-4%	x
CN1CCN(c2ccc(-c3ccnn3C(=O)Nc3ccccc3)cc2)CC1	u	10µM*	17µM*	u	-8%	3.5µM*
O=C(Cc1ccccc1F)OCC(=O)N1CCc2ccccc21	1%	4%	6.7µM*	8%	-2%	0%
O=C(Cc1cccs1)N/N=C/C=C/c1ccccc1	u	u	-11%	13%	-1%	u
Brc1ccc(C=Nc2ccc3c(c2)OCCOCCOCCO3)s1	0%	-1%	11µM*	0%	-1%	2%
c1cncc(Nc2nc(-c3ccncc3)cs2)c1	6%	-2%	u	-3%	-3%	1%
COc1ccc(-c2nnc(-c3ccccc3O)o2)cc1	u	x	2.4µM*	u	x	u
O=C1NC[C@@H](c2ccccc2)OC(=O)[C@@H](Cc2ccc(F)cc2)C/C=C\C[C@@H]1CC(=O)N(CCO)Cc1ccccc1	x	x	x	-7%	x	x
COc1cc(C(=O)Nc2nnc(SCC(=O)NCC3CCCO3)s2)cc(OC)c1OC (stereo not drawn)	-5%	x	-1%	5%	x	3%
O=C(O)CSc1ccc(NC(=O)Nc2ccccc2F)cc1	-2%	x	12µM*	2%	x	2%

Compound activity from PubChem.
